Screens (PubChem BioAssay)
ALDH1A1 inh – ALDH1A1 (human) enzyme inhibition. P00352. Purified ALDH1A1, NADH fluorescence, propionaldehyde substrate. Potency, µM (top dose mostly 75.3 µM), hits mostly inhibitors. 220,000 tested, 7.3% active. AID 1030
Target sequence (P00352 whole entry, looked up): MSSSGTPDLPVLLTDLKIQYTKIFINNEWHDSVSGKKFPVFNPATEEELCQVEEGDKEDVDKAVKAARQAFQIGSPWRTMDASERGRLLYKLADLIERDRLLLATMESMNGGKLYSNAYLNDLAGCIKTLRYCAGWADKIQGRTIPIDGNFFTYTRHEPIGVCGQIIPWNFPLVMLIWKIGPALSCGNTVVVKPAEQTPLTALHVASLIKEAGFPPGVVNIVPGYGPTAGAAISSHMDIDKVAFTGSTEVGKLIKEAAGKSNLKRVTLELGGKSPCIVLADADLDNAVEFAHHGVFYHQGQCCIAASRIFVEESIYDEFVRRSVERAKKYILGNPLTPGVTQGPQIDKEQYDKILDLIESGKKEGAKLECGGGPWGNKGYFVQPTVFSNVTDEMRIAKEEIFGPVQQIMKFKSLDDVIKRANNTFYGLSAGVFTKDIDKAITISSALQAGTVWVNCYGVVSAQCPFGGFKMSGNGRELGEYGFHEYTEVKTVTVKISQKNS
HPGD inh – HPGD (human) dehydrogenase inhibition | AID 894 | P15428 | 150,000 tested, 4.3% active | Potency, µM, hits mostly inhibitors | purified HPGD, NADH fluorescence kinetic, PGE2 substrate
Target sequence (P15428 whole entry, looked up): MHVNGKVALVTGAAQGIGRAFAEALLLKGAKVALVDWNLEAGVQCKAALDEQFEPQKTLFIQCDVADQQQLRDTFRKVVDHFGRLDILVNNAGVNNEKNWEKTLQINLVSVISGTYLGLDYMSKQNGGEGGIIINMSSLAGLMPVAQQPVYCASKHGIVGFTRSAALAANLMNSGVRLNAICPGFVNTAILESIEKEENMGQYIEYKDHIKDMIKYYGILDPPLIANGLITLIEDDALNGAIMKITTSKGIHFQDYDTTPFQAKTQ
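NADH formation kinetics: reaction with 30 uM PGE2 and 1 mM NAD+ (final), 20 nM enzyme, Tris-HCl pH 8 with Tween 20, after 15 min compound preincubation at room temperature. Fluorescence change, last versus first of five reads.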
Luc counter – Kinase-Glo luciferase inhibition (counter-screen). Kinase-Glo luciferase, ATP luminescence, 8 min. AID 1379. Potency, µM (titrated, usually from 38.3 µM), hits mostly inhibitors. 200,000 tested, 0.28% active. Q27757; active = well fitted inhibition curve with a large enough effect; inconclusive = small, poorly fitted or top-dose-only effect; note: nearly all actives have a fitted effect of over 60% in size
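Inhibition of Kinase-Glo luciferase light generation was assessed at 10 uM ATP in pH 7.2 imidazole buffer, with luminescence measured after eight minutes at ambient temperature.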
LMNA splice mod – modulators of lamin A splicing; Potency, µM (highest dose often 46.1 µM), most hits filed as inhibitors; 200,000 tested, 0.01% active; HeLa LMNA splicing GFP/RFP minigene ratio, 48 h; active = well fitted inhibition curve with a large enough effect in the signal ratio, with a control signal flat, not every such curve was filed as active; inconclusive = small, poorly fitted or top-dose-only effect, or effect the other way, or a change in a side signal; the % refers to the signal ratio
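S3 HeLa stable clones carrying a lamin A-EGFP splicing minigene plus DsRed2 were seeded at 600 cells/well in Opti-MEM with 2% FBS, pin-dosed and incubated 48 h at 37°C. Acumen cytometry (488 nm) gave the GFP/RFP total-intensity ratio.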
PNC inhibitor – inhibitors of perinucleolar compartment assembly | PC3M PTB-GFP, PNC prevalence imaging, 16 h; hits give low values | activity change (PNC), negative = inhibition, % at 10 µM | 140,000 tested, 3.1% active | AID 2417;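 active = readout at or below -70, meaning at least 70% loss of cells showing the perinucleolar compartment, a nuclear body marking cancer cells; inconclusive = readout between -30 and a set limit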
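PC3M cells stably expressing PTB-GFP, 750–1000 cells/well, treated 16 h at 37 °C with compound (23 nl of library stock), in duplicate. After paraformaldehyde fixation and Hoechst stain, imaged at 20x; PNC prevalence scored by image analysis.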
Large screens that a line does not name were inactive. Sampled rows, rich in hits. Any-hit rate of the full collection: about 10%. Unless noted, calls come from the whole dose curve; as a rule, active = well fitted inhibition curve with a large enough effect (not every such curve was filed as active); inconclusive = small, poorly fitted or top-dose-only effect, or another doubt; inactive = no such curve, though single readings can be large or run the other way.

COc1ccc(Br)cc1CNC(=O)Nc1cccs1	ALDH1A1 inh inconclusive, PNC inhibitor inconclusive
S=C(NCc1ccccn1)Nc1ccc(Cl)c(Cl)c1	ALDH1A1 inh 11µM, HPGD inh 16µM
O=C(O)C1Nc2c(C(=O)N3CCOCC3)cccc2C2C=CCC12 (centres undefined)	ALDH1A1 inh inconclusive, HPGD inh 25µM, PNC inhibitor inconclusive
COc1cc(NS(=O)(=O)c2ccc(C)cc2)c2ncccc2c1	HPGD inh inconclusive, LMNA splice mod inconclusive, PNC inhibitor -100
Cc1cc(C)c2c(=O)n(-c3ccccc3)[nH]c2n1	ALDH1A1 inh inconclusive
Cn1c(SCC(=O)NCc2ccco2)nnc1-c1ccc(S(=O)(=O)N2CCOCC2)cc1	PNC inhibitor -100
O=C(CCN1CCOCC1)c1ccc(Cl)cc1	ALDH1A1 inh 0.089µM (no result: HPGD inh, LMNA splice mod, PNC inhibitor)
CCCCCC(=O)NC(=S)Nc1ccc2oc(=O)ccc2c1	ALDH1A1 inh 7.1µM (no result: HPGD inh, PNC inhibitor)
O=C(CNC(=O)c1ccco1)OCc1cccc(Cl)c1	none
O=C(CSc1ccccc1Cl)N1CCC(c2nc3ccccc3s2)CC1	ALDH1A1 inh 13µM, LMNA splice mod inconclusive
COc1ccccc1NC(=O)CCn1cnc2ccccc2c1=O	none (no result: ALDH1A1 inh, HPGD inh, Luc counter, PNC inhibitor)
Cc1nc(SCC(=O)c2cccc([N+](=O)[O-])c2)n[nH]1	ALDH1A1 inh inconclusive
CCOC(=O)Cn1c(=O)n(CC2CCCO2)c2nc(-c3c(F)cccc3Cl)nc(C(N)=O)c21 (centres undefined)	none (no result: ALDH1A1 inh, HPGD inh, Luc counter, PNC inhibitor)
COc1ccccc1CNC(=O)C1CC(=O)N(c2ccc(C)c(C)c2)C1 (centres undefined)	ALDH1A1 inh 6.3µM, PNC inhibitor -81
O=C(NC1CC(=O)N(c2ccc(F)cc2)C1)C1CC1 (centres undefined)	none (no result: ALDH1A1 inh, HPGD inh, Luc counter, PNC inhibitor)
COC(=O)C1=C(C)N(Cc2ccccc2)C2=C(C(C)=O)C(c3ccccc3)[C@@](O)(C(=O)OC)C(=O)N2C1c1ccccc1 (some centres undefined)	none (no result: HPGD inh, Luc counter, LMNA splice mod, PNC inhibitor)
O=C(CCCc1ccccc1)NCc1cn2ccsc2n1	none
NS(=O)(=O)c1ccc(CCNC(=O)CSc2nc3ccccc3c(=O)n2CCC(=O)N2CCCCC2)cc1	ALDH1A1 inh 7.9µM (no result: HPGD inh, LMNA splice mod, PNC inhibitor)
COc1ccc(Cc2nnc(N)s2)cc1OC	ALDH1A1 inh 28µM, HPGD inh 32µM
Cc1cccc(NC(=S)NNC(=O)c2ccccc2Br)c1	ALDH1A1 inh inconclusive
COc1ccc(-n2c(SCCC#N)nnc2-c2cc(Cl)ccc2OC)cc1Cl	HPGD inh 20µM, LMNA splice mod inconclusive
C=Cc1ccc(C=C)cc1	ALDH1A1 inh 14µM (no result: Luc counter, LMNA splice mod, PNC inhibitor)
O=Cc1ccc(Cl)cc1	none (no result: Luc counter, LMNA splice mod, PNC inhibitor)
Cc1cc(NC(=O)CSc2nc3ccsc3c(=O)n2Cc2ccccn2)n[nH]1	none
COc1cc(/C=C2/NC(=O)N(Cc3ccccc3F)C2=O)cc(OC)c1O	ALDH1A1 inh 10µM (no result: HPGD inh, Luc counter, LMNA splice mod, PNC inhibitor)
N#Cc1c(NC(=O)CSc2ncnc3sccc23)oc(-c2ccco2)c1-c1ccco1	ALDH1A1 inh 10µM, HPGD inh inconclusive
COc1ccccc1C(=O)O/N=C(/C)c1ccc(N2C(=O)C3CCCCC3C2=O)cc1 (centres undefined)	ALDH1A1 inh 13µM, HPGD inh 25µM
COc1ccc(C)cc1NC(=O)C1CCN(S(=O)(=O)c2ccc3c(c2)CCCN3C(C)=O)CC1	none (no result: ALDH1A1 inh, HPGD inh, Luc counter, PNC inhibitor)
CCN(CC)C(=O)c1ccc2c(c1)nnn2C	HPGD inh 16µM, PNC inhibitor inconclusive
Cc1ccc(NC2=C(NCCO)C(=O)c3ccccc3C2=O)cc1	ALDH1A1 inh 22µM, LMNA splice mod inconclusive
CCCn1cnc2c(c1=O)c1nc3ccccc3nc1n2CCC1=CCCCC1	none
COc1ccccc1C(=O)Nc1cccc(C(=O)OCc2cc(=O)n3c4c(sc3n2)CCCC4)c1	none (no result: ALDH1A1 inh, HPGD inh, Luc counter, PNC inhibitor)
CCOc1ccc(-n2c(C)c(C(C)=O)c(C(C)=O)c2C)cc1	ALDH1A1 inh 22µM, PNC inhibitor inconclusive
O=C1[C@H]2[C@H]3[C@H](O)[C@H](O)C/C(=N/OCc4ccccc4)[C@H]3CC[C@@H]2C(=O)N1C1CCCCC1	none (no result: HPGD inh, Luc counter, LMNA splice mod, PNC inhibitor)
CC1CCN(C(C(=O)NC2CCCCC2)c2cc3c(cc2[N+](=O)[O-])OCO3)CC1 (centres undefined)	ALDH1A1 inh inconclusive
Cc1ccc(CSC(N)=Nc2ccccc2)cc1C	none (no result: LMNA splice mod, PNC inhibitor)
CC(C)NC(=O)c1onc(CSc2ccccc2F)c1C(=O)O	PNC inhibitor -83.7
O=c1[nH]c(SCc2cccc([N+](=O)[O-])c2)nc2nc[nH]c12	none (no result: LMNA splice mod, PNC inhibitor)
COC(=O)C1C(=O)C2=C(CC1C)NC(C)=C(C(=O)OC1CCCCC1)C2c1ccc(N(C)C)cc1 (centres undefined)	ALDH1A1 inh 8.9µM, PNC inhibitor -100
O=C(O)C1CCCCC1C(=O)Nc1ccccc1Cl (centres undefined)	none
CCOc1ccc2nc(/N=C/c3c(C)[nH]n(-c4ccc(C)cc4)c3=O)sc2c1	HPGD inh inconclusive, Luc counter 7.94µM
COCC(=O)O	none (no result: Luc counter, LMNA splice mod, PNC inhibitor)
CCOC(=O)[C@]1(C(NC(=O)OC)c2ccccc2)CCCC1=O (some centres undefined)	none (no result: HPGD inh, Luc counter, LMNA splice mod, PNC inhibitor)
CCOCCCNC(=O)COC(=O)/C=C/c1ccc(S(=O)(=O)N2CCc3ccccc32)cc1	ALDH1A1 inh 7.94µM (no result: HPGD inh, PNC inhibitor)
COc1ccc(-c2nc3cnc(N4CCNCC4)nc3n(C3CC3)c2=O)cc1	ALDH1A1 inh inconclusive, HPGD inh inconclusive (no result: LMNA splice mod, PNC inhibitor)
COC(=O)c1sccc1S(=O)(=O)N(CC(=O)Nc1cccc(C)c1C)c1ccc(C)c(C)c1	none (no result: ALDH1A1 inh, HPGD inh, Luc counter, PNC inhibitor)
CC(C)c1nn2c(=O)cc(COC(=O)C3CCCCC3)nc2s1	none (no result: ALDH1A1 inh, HPGD inh, Luc counter, PNC inhibitor)
Cn1cnc(S(=O)(=O)N2CCCC(C(=O)Nc3cccc(C#N)c3)C2)c1 (centres undefined)	none (no result: ALDH1A1 inh, HPGD inh, Luc counter, PNC inhibitor)
Cn1nnc2c(sc3nc(N4CCOCC4)c4c(c32)CCCC4)c1=O	LMNA splice mod inconclusive, PNC inhibitor inconclusive
O=C(c1csc2ccccc12)n1cccn1	ALDH1A1 inh 11µM, PNC inhibitor -87
Cc1cccnc1NCc1ccc(O)c2ncccc12	ALDH1A1 inh 20µM, LMNA splice mod inconclusive
O=C(c1ccc(F)cc1)N1CCN(CCc2ccncc2)CC1	none (no result: ALDH1A1 inh, HPGD inh, Luc counter, PNC inhibitor)
O=C(CCc1ccccc1)NNC(=S)NC(=O)c1ccccc1	ALDH1A1 inh 18µM
CC(C)C(C)NC(=O)COC(=O)/C=C/c1ccc(S(=O)(=O)N2CCc3ccccc32)cc1 (centres undefined)	ALDH1A1 inh inconclusive (no result: HPGD inh, LMNA splice mod, PNC inhibitor)
COC(=O)c1ccc2c(=O)n(Cc3ccco3)c(SCC(=O)Nc3ccc(C)c(Cl)c3)nc2c1	ALDH1A1 inh inconclusive
Cc1c(Cl)cccc1-c1ccc(CNc2ccc3[nH]c(=O)[nH]c3c2)o1	none (no result: ALDH1A1 inh, HPGD inh, Luc counter, PNC inhibitor)
